NS1 inh: qHTS Assay for Inhibitors of Influenza NS1 Protein Function | Potency, µM (doses to about 46.1 µM), for the others: top-dose activity, positive = more growth | 0.4% of 270,000 active | AID 2326, 2010; calls by dose curve; note: potency is the fitted concentration of half-maximal effect; actives are rising curves; nearly all actives have a fitted effect of over 50% in size
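OD600 was taken as the measure of yeast growth restored by compound in an NS1-expressing S. cerevisiae strain. Cells had been washed out of glucose medium and diluted 1:100 into galactose -URA medium, pH 6.0.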
Shiga toxin inh: A qHTS for Small Molecule Inhibitors of Shiga Toxin; Vero cells, Shiga toxin protein synthesis inhibition reporter; inhibition, % at 38.7 µM; 9.2% of 290,000 active; in the data active = inhibition mostly above about 28%, no sharp cut-off; inactive = mostly below about 43%; note: 0% is about no effect
Pf growth 48h: Primary qHTS for delayed death inhibitors of the malarial parasite plastid, 48 hour incubation | P. falciparum luciferase growth in erythrocytes, 48 h | Potency, µM (highest dose often 28.7 µM), inactives show at the top dose activity change, negative = inhibition, actives largely listed as inhibitors | 5.9% of 310,000 active | AID 504832, 2011; note: potency is the fitted concentration of half-maximal effect; % is set by controls: 0 for no effect and ±100 for the full control effect
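Here the parasites carry a stable luciferase gene and grow inside erythrocytes in Albumax-based RPMI medium with compound for one erythrocytic cycle. Activity is scored as loss of luminescent signal.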
CHX counter-1: Cycloheximide Counterscreen for Small Molecule Inhibitors of Shiga Toxin; AID 2314, 2010; 12% of 300,000 active; cell reporter, cycloheximide protein synthesis inhibition counterscreen; max response, %; in the data active = max response mostly above about 13%, no sharp cut-off; inactive = mostly below about 14%; note: read at 38.3 µM for the half of the compounds with a filed dose; 0% is about no effect
Pf growth 96h: Primary qHTS for delayed death inhibitors of the malarial parasite plastid, 96 hour incubation; P. falciparum luciferase reporter growth, 96 h; Potency, µM (top dose mostly 28.7 µM), without a hit: at the top dose activity change, negative = inhibition, actives largely listed as inhibitors; AID 504834, 2011; 6.9% of 320,000 active; note: potency is the fitted concentration of half-maximal effect; % is set by controls: 0 for no effect and ±100 for the full control effect
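Luminescence readout: decreased luciferase signal marks inhibited growth of reporter-expressing P. falciparum in infected red cells (2% hematocrit, 0.05% parasitemia final), exposed to compound two generations (96 h, 37 C, 5% CO2).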
CHX counter-2: Cycloheximide Counterscreen for Small Molecule Inhibitors of Shiga Toxin (Confirmatory); shares compounds with Shiga toxin inh; Cycloheximide counterscreen, protein synthesis reporter, Shiga toxin assay; Potency, µM (series often up to 38.3 µM), inactives show at the top dose activity (activation), hits mostly activators; 3% of 510 active; calls by dose curve; note: potency is the fitted concentration of half-maximal effect; 0% is about no effect
An asterisk follows results filed as active; [ ] = remark or other dose. Rows were chosen to be rich in hits. Some 21% of all compounds tested hit in one or more screens of this group. Unless noted, calls come from the whole dose curve; as a rule, active = well fitted inhibition curve with a large enough effect; inconclusive = small, poorly fitted or top-dose-only effect, or another doubt; inactive = no such curve, though single readings can be large or run the other way.

Results for O=C(COC(=O)c1ccccn1)c1ccc(Br)cc1 ?
NS1 inh: -7%; Shiga toxin inh: 30; Pf growth 48h: 3%; CHX counter-1: 18; Pf growth 96h: 7%

How did CSc1cccc(NC(=O)c2c(Cl)cnn2C)c1 do in these assays?
NS1 inh: -14%; Shiga toxin inh: 33*; Pf growth 48h: 53%; CHX counter-1: 14; Pf growth 96h: 19%; CHX counter-2: inconclusive

How did O=C(c1ccc(N2CCOCC2)nc1)N1CCOCC1 do in these assays?
NS1 inh: -9%; Shiga toxin inh: 58*; Pf growth 48h: 22%; CHX counter-1: 1; Pf growth 96h: 8%; CHX counter-2: 5%

How did Oc1ccc(Br)cc1/C=N/n1c(-c2ccccc2)n[nH]c1=S do in these assays?
NS1 inh: 7%; Shiga toxin inh: -3; Pf growth 48h: 3%; CHX counter-1: -1; Pf growth 96h: -1%

What do the screens show for `COc1cc(S(=O)(=O)N2CCN(c3ccccn3)CC2)ccc1Br`?
NS1 inh: -35%; Shiga toxin inh: 3; Pf growth 48h: 7%; CHX counter-1: 2; Pf growth 96h: 217%

What do the screens show for `O=C(Nc1nnc(Cc2ccccc2)s1)c1cccnc1`?
NS1 inh: -3%; Shiga toxin inh: 59*; Pf growth 48h: 40%; CHX counter-1: -2; Pf growth 96h: 161%; CHX counter-2: -1%

How did CC(=O)OC1CC(C)N(C(=O)c2ccccc2)c2ccc(C)cc21 (configuration not stated) do in these assays?
NS1 inh: -6%; Shiga toxin inh: -10; Pf growth 48h: 59%; CHX counter-1: 1

What do the screens show for `COc1ccc(-c2cc(-c3ccccc3O)[nH]n2)cc1OC`?
NS1 inh: -10%; Shiga toxin inh: 81*; Pf growth 48h: 35%; CHX counter-1: 15; Pf growth 96h: -26%; CHX counter-2: 2.5µM*

Results for CC1(C)C=C(c2ccc(C=O)s2)CC(C)(C)N1C=O ?
NS1 inh: -36%; Shiga toxin inh: -2; Pf growth 48h: -29%; CHX counter-1: -5; Pf growth 96h: inconclusive

How did O=C(CSc1ccccc1)NC(=O)NCc1ccccc1 do in these assays?
NS1 inh: inconclusive; Shiga toxin inh: 5; Pf growth 48h: 0%; CHX counter-1: -1; Pf growth 96h: 12%

What do the screens show for `O=C(Nc1ccc(COc2ccccc2)cc1)c1cccc([N+](=O)[O-])c1`?
NS1 inh: 2%; Shiga toxin inh: -2; Pf growth 48h: 12%; CHX counter-1: 12; Pf growth 96h: 32%

How did Cc1cc(C(=O)COC(=O)c2cccn2C)c(C)n1Cc1ccco1 do in these assays?
Shiga toxin inh: 50*; Pf growth 48h: 172%; CHX counter-1: 10; Pf growth 96h: 90%; CHX counter-2: 0.71µM*

How did CCN1C(=O)N/C(=C/c2ccc(C)o2)C1=O do in these assays?
NS1 inh: -25%; Shiga toxin inh: 12; Pf growth 48h: 23%; CHX counter-1: 1; Pf growth 96h: 22%

What do the screens show for `CCOc1ccc2c(O)csc2c1`?
NS1 inh: -16%; Shiga toxin inh: 17; Pf growth 48h: 18%; CHX counter-1: 15; Pf growth 96h: -8%

Results for COC(=O)c1c(NC(=O)c2ccn(C)n2)sc2c1CCC2 ?
NS1 inh: -1%; Shiga toxin inh: 40*; Pf growth 48h: 31%; CHX counter-1: 5; Pf growth 96h: 41%; CHX counter-2: inconclusive

How did O=C(CSCc1ccc(Cl)cc1)N1CCOCC1 do in these assays?
NS1 inh: 7%; Shiga toxin inh: 66*; Pf growth 48h: 38%; CHX counter-1: 10; Pf growth 96h: -20%; CHX counter-2: 7%

What do the screens show for `C[C@H](NC(=O)[C@H]1N2C(=O)c3ccccc3C2SC1(C)C)C(=O)N1CCC[C@H]1C(=O)O` (some centres not stated)?
NS1 inh: -2%; Shiga toxin inh: -5; Pf growth 48h: inconclusive; CHX counter-1: -3; Pf growth 96h: inconclusive

Results for Cc1onc(-c2c(F)cccc2Cl)c1C(=O)N(Cc1ccccc1)C(C)C ?
NS1 inh: -8%; Shiga toxin inh: -19; Pf growth 48h: inconclusive; CHX counter-1: -1; Pf growth 96h: inconclusive

Results for Cn1ncc(Cl)c1C(=O)Nc1ccc(Cl)cn1 ?
NS1 inh: 1%; Shiga toxin inh: 45*; Pf growth 48h: 32%; CHX counter-1: 15; Pf growth 96h: 27%; CHX counter-2: inconclusive

What do the screens show for `CCCOP(=O)(OCCC)c1nc(-c2ccccc2)oc1NCc1ccccc1`?
NS1 inh: -20%; Shiga toxin inh: 20*; Pf growth 48h: 5.9µM*; CHX counter-1: 4; Pf growth 96h: 3.7µM*; CHX counter-2: 1%

How did CCCOc1ccc(Oc2ccc(S(=O)(=O)N3CCN(C)CC3)cn2)cc1 do in these assays?
Pf growth 48h: 2%; Pf growth 96h: 5%

How did CC(C)Cc1ccc(CC(=O)O)cc1 do in these assays?
Pf growth 48h: -2%; Pf growth 96h: 4%

How did CN(Cc1ccc(F)cc1)C(=O)CNC(=O)c1cccs1 do in these assays?
Pf growth 48h: -6%; Pf growth 96h: 23%

How did CCOC(=O)/C(C(=O)Nc1ccc(Br)cc1)=C1/NC(C)(C)Cc2ccccc21 do in these assays?
NS1 inh: -2%; Shiga toxin inh: 45*; Pf growth 48h: inconclusive; CHX counter-1: 11; Pf growth 96h: inconclusive; CHX counter-2: inconclusive

What do the screens show for `Cc1cccc(N2CCN(C(=O)Cc3ccc(Br)cc3)CC2)c1C`?
NS1 inh: -9%; Shiga toxin inh: 66*; Pf growth 48h: -12%; CHX counter-1: 19; Pf growth 96h: -5%; CHX counter-2: inconclusive

How did CCOc1c(Br)cc(C(N)=O)cc1OCc1ccccc1 do in these assays?
NS1 inh: -49%; Shiga toxin inh: -7; Pf growth 48h: -14%; CHX counter-1: 4; Pf growth 96h: -27%

Results for Cc1cccc(C)c1NC(=O)/C(C#N)=C/c1cccs1 ?
NS1 inh: -23%; Shiga toxin inh: -2; Pf growth 48h: inconclusive; CHX counter-1: -1; Pf growth 96h: inconclusive

Results for COc1ccc(N2CCN(Cc3nc4c(c(=O)[nH]c(=O)n4C)n3CC(C)=O)CC2)cc1 ?
NS1 inh: 1%; Shiga toxin inh: 30*; Pf growth 48h: -6%; CHX counter-1: -2; Pf growth 96h: 7%; CHX counter-2: -1%

High-throughput results deposited in PubChem BioAssay by National Center for Advancing Translational Sciences (NCATS).
